Data taken from PubChem BioAssay (EPA / NIEHS).
“And” between values parts separate entries of the source, which are not always exact repeats. Equal entries are not always repeated. Where a structure was tested more than once in an assay, its records may differ in their call. The source made the active and inactive calls. How the source made its calls: active means hit-call score of the fitted dose curve at least 0.9, where 1 is the maximum; inactive means score below 0.9.

read-out: Cytochrome P450 2C19 (Homo sapiens) (UniProt P33261); test: LTEA_HepaRG_CYP2C19: Life Technologies and Expression Analysis (LTEA) Assay for CYP2C19 using HepaRG (AID 2283482); conditions: mRNA level, 48 h; actives raise or lower the signal
Experimental: LTEA_HepaRG is a cell based, multiplexed-readout assay that uses HepaRG, a human liver cell line, with measurements taken at 48 hours after chemical dosing on a 96-well plate.LTEA_HepaRG_CYP2C19 is one of 102 assay component(s) measured in the LTEA HepaRG cell culture assay. It is a marker of NR mediated metabolism.Data from the assay component LTEA_HepaRG_CYP2C19 was analyzed into 1 endpoint. This assay endpoint, LTEA_HepaRG_CYP2C19, was analyzed with bidirectional fitting relative to DMSO as the negative control and baseline of activity. Using a type of inducible reporter, measures of mRNA induction for gain or loss-of-signal activity can be used to understand regulation of transcription factor activity. To generalize the intended target to other relatable targets, this assay endpoint is annotated to the cyp intended target family, where the subfamily is xenobiotic metabolism.
A total of 1060 chemcials from the ToxCast library were tested in eight-point concentration-response experiments. Cell culture and cytotoxicity assays were conducted at Thermo Fisher Scientific's Custom Services facility (Madison, WI). A single lot of human HepaRG cells (Thermo Fisher Scientific, Frederick, MD) was used for the cell culture experiments. 96-well format collagen type I coated plates of human HepaRG cells were prepared using established methods. Briefly, cryopreserved HepaRG cells were thawed, plated at a density of approximately 100,000 cells/well in HepaRG Thaw, Plate, and General Purpose media (HPRG770, Thermo Fisher Scientific), and incubated for 48 hours. 0.5% DMSO was selected as vehicle control to balance the requisite need of DMSO in HepaRG cultures to maintain differentiation (for example, baseline metabolism, proportions of hepatocytes vs. cholangiocytes), while enabling further hepatic receptor pathway activation (for example, PXR and CAR) in response to chemical exposure. 48 hours after plating, the culture medium was replaced with HepaRG Serum-Free Incudtion Media. Cells were exposed to each test chemical in duplicate and maintained in CO2 incubators for another 48 hours. Chemical plates were thawed to room temperature and 200x concentrations of treatment groups were prepared. 8-point conentration-reponse curves were made with the highest exposure at 100 uM, followed by half-log dilutions, all in 0.5% DMSO. Each test plate contained variouse controls, induction positive controls (1mM phenobarbital), cytotoxicity positive controls ([…] aflatoxin B1), vehicle controls (0.5% DMSO), and total lysis controls (0.5% DMSO). Cell morphology images were taken using an Essen IncuCyte FLR automated microscope, with six 96-well plates imaged in about 24 minutes. Images were captured and exported and JPEG files. Spent culture media was transfered to black-well plates for the LDH assay, and remaining media was sorted at -80 C for later use. Cells were treated with RLT buffer and frozen until shipped for gene expression analysis. Total RNA was isolated from the cell suspension in 75 uL of Buffer RLT (Qiagen, Germantown, MD 20874) by Quintiles/Expression Analysis (Durham, NC) using a custom isolation procedure. Total RNA from each plate well was transferred to a preamplification plate. Fluidigm's 96.96 Dynamic ArrayTM (Fluidigm, Amsterdam, the Netherlands) technology was used for gene expression analyses by quantitative reverse transcription polymerase chain reaction (qRT-PCR, performed by Quintiles/Expression Analysis, Durham, NC)89. Standard TaqManTM Assays (Applied Biosystems/ThermoFisher Scientific, Foster City, CA) were used to assess the expression of 93 genes selected based on their selectivity and sensitivity to important hepatic receptors known to be modulated by environmental chemicals; importance in human hepatocyte functionality; and hepatotoxicity. […]

Chain of Cytochrome P450 2C19 (Homo sapiens) (P33261 whole entry, looked up): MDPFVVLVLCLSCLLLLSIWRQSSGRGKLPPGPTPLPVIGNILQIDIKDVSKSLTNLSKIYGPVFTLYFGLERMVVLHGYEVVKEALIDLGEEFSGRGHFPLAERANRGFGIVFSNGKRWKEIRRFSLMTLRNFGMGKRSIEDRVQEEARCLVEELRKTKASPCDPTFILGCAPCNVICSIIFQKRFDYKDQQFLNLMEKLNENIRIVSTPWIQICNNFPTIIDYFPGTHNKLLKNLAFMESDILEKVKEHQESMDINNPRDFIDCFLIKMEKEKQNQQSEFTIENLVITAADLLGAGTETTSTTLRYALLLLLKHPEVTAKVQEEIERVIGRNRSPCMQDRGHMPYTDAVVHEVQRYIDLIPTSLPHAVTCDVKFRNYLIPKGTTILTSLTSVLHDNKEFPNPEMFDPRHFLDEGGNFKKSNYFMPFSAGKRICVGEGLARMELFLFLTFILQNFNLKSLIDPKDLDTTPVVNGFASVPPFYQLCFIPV

Structure (SMILES) | AC50 | outcome
CC1(c2ccc(Oc3ccccc3)cc2)OC(=O)N(Nc2ccccc2)C1=O (stereo not given) | 26.3 µM (active) | 
CCc1ccc(C(=O)NN(C(=O)c2cc(C)cc(C)c2)C(C)(C)C)cc1 | 2.71 µM (active) | 
CC(C)(C)C(O)C(Oc1ccc(Cl)cc1)n1cncn1 (stereo not given) | 2.61 µM (active) and 3.24 µM (active) and 1.89 µM (active) | 
O=C(O)C(F)(F)C(F)(F)C(F)(F)C(F)(F)C(F)(F)C(F)(F)C(F)(F)F | 9.92 µM (active) and 5.55 µM (active) | 
CCC(C)(C)C(=O)OC1=C(c2ccc(Cl)cc2Cl)C(=O)OC12CCCCC2 |  | inactive
CCC(C)Nc1c([N+](=O)[O-])cc(C(C)(C)C)cc1[N+](=O)[O-] (stereo not given) | 12.9 µM (active) | 
O=S1OCC2C(CO1)C1(Cl)C(Cl)=C(Cl)C2(Cl)C1(Cl)Cl (stereo not given) | 89.2 µM (active) | 
Clc1ccccc1-c1nnc(-c2ccccc2Cl)nn1 | 15.3 µM (active) | 
Oc1cc(Cl)ccc1Oc1ccc(Cl)cc1Cl | 83.2 µM (active) | inactive
CNC(=O)Oc1cccc(N=CN(C)C)c1 |  | inactive
C#CCN1C(=O)COc2cc(F)c(N3C(=O)C4=C(CCCC4)C3=O)cc21 | 6.97 µM (active) | 
O=S(=O)(O)C(F)(F)C(F)(F)C(F)(F)C(F)(F)C(F)(F)C(F)(F)C(F)(F)C(F)(F)F | 89.3 µM (active) and 12.1 µM (active) and 11 µM (active) | inactive
O=C(NC(=O)c1c(F)cccc1F)Nc1ccc(OC(F)(F)C(F)OC(F)(F)F)c(Cl)c1 (stereo not given) |  | inactive
CCCN(CCC)c1c([N+](=O)[O-])cc(C(F)(F)F)cc1[N+](=O)[O-] |  | inactive
CC1(C)C(C=C(Cl)Cl)C1C(=O)OC(C#N)c1ccc(F)c(Oc2ccccc2)c1 (stereo not given) | 20.7 µM (active) | 
Oc1ccc(Cl)cc1Cc1ccccc1 | 83.7 µM (active) and 50.5 µM (active) | inactive
CCN(CC)C(=O)SCc1ccc(Cl)cc1 | 17.7 µM (active) | 
CCC(C)(NC(=O)c1cc(Cl)c(C)c(Cl)c1)C(=O)CCl (stereo not given) | 85.4 µM (active) | 
CC(C)N(C(=O)COc1nnc(C(F)(F)F)s1)c1ccc(F)cc1 |  | inactive

Structure (SMILES) | AC50 | outcome
CC(C)(C)C(O)/C(=C\c1ccc(Cl)cc1Cl)n1cncn1 (stereo not given) | 4.01 µM (active) | 
O=C(O)COc1ccc(Cl)cc1Cl | 19.6 µM (active) | 
CC[C@H](C)[C@H]1O[C@]2(C=C[C@@H]1C)C[C@@H]1C[C@@H](C/C=C(\C)[C@@H](O[C@H]3C[C@H](OC)[C@@H](O[C@H]4C[C@H](OC)[C@@H](O)[C@H](C)O4)[C@H](C)O3)[C@@H](C)/C=C/C=C3\CO[C@@H]4[C@H](O)C(C)=C[C@@H](C(=O)O1)[C@]34O)O2 (tested in a mixture with another compound) | 11.6 µM (active) | 
N#CN |  | inactive
Cc1[nH]c(=O)n(C(C)(C)C)c(=O)c1Cl | 31.1 µM (active) | 
CN1CSC(=S)N(C)C1 |  | inactive
O=[N+]([O-])/N=C1\NCCN1Cc1ccc(Cl)nc1 | 34 µM (active) | 
COP(=S)(OC)Oc1ccc(SC)c(C)c1 | 50 µM (active) | 
O=C(Nc1ccccc1)Nc1cnns1 | 89.1 µM (active) | 
CC(C)OC(=O)Nc1cccc(Cl)c1 |  | inactive
COc1nn(CSP(=S)(OC)OC)c(=O)s1 | 10.6 µM (active) | 
O=C(O)CCCOc1ccc(Cl)cc1Cl | 14 µM (active) | 
CCOCN(C(=O)CCl)c1c(C)cccc1CC | 89.5 µM (active) | 
O=[N+]([O-])c1c(Cl)c(Cl)c(Cl)c(Cl)c1Cl |  | inactive
CCOC1Oc2ccc(OS(C)(=O)=O)cc2C1(C)C (stereo not given) | 11.7 µM (active) | 
CNC(=O)Oc1ccccc1OC(C)C |  | inactive
N#Cc1c(Cl)c(Cl)c(Cl)c(C#N)c1Cl |  | inactive
CCCN(CCOc1c(Cl)cc(Cl)cc1Cl)C(=O)n1ccnc1 | 36.8 µM (active) | 
